Source: PubChem BioAssay (National Center for Advancing Translational Sciences (NCATS))
The list is not random: actives were taken first. Their share in the collection is about 11%.
Coupling enz: coupling enzyme interference in Giardia aldolase counter-screen; coupling enzyme system counterscreen, AmpLite Red fluorescence; activity change, negative = inhibition, % at 58.2 µM, hits read low; actives 0.67% (n = 290,000); AID 2472; in the data active = activity change below about -30%
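Counterscreen lacking aldolase: glyceraldehyde-3-phosphate coupling-enzyme reagent preincubated 10 min at RT with compound (at 57.5 uM final), then substrate/coupling system with AmpLite Red added; fluorescence read at 525/598 nm after 20 min RT.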
G9a block: blocks human histone lysine methyltransferase G9a; G9a H3K9 monomethylation, AlphaScreen, 2 h; Potency, µM (series often up to 102 µM), for the others: top-dose activity, negative = inhibition, hits mostly inhibitors; actives 8.8% (n = 350,000); AID 504332; also: potency is read from the fitted curve at half-maximal effect; nearly all actives have a fitted effect of over 75% in size
Target sequence (Q96KQ7 913-1193 limits assumed): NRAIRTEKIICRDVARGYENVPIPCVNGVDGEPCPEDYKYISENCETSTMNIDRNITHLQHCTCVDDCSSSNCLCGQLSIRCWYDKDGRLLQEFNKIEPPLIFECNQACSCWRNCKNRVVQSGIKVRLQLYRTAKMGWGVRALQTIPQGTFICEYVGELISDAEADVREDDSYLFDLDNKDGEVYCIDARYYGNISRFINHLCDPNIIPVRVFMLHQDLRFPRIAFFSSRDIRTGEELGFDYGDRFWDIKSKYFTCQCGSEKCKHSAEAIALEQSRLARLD
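Using a bead-based AlphaScreen, monomethylated H3K9 product from 2 h room-temperature reactions (G9a 20 nM, peptide 500 nM, SAM 20 uM) was detected with 0.5 ug/mL rabbit anti-H3K9me1 antibody.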
Tau FP inhib: inhibitors of human tau fibril formation; P10636; K18 P301L tau heparin fibrillization, Alexa594 FP, 6 h; Potency, µM (titrated, usually from 57.7 µM), for the others: top-dose activity, negative = inhibition, hits mostly inhibitors; actives 0.39% (n = 280,000); AID 1468; also: potency is read from the fitted curve at half-maximal effect; nearly all actives have a fitted effect of over 55% in size
Target sequence (P10636 561-689 P618L limits assumed): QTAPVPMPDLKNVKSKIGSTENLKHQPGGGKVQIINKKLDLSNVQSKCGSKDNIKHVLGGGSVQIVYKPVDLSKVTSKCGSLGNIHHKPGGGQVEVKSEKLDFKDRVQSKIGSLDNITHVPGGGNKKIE
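Compound effects on tau fibrillization are measured by Alexa 594 fluorescence polarization (ex 555, em 632 nm). K18 P301L tau is used at 15 uM with 0.24 uM labeled tracer, and 20 uM heparin induces aggregation over 6 hr at 37 C.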
Tau ThT inhib: inhibitors of human tau fibril formation, thioflavin T binding. AID 1460. Potency, µM (titrated, usually from 57.4 µM), for inactives: top-dose activity, negative = inhibition, usual class: inhibitors. actives 2.1% (n = 270,000). recombinant tau K18 P301L, heparin-induced fibrillization, ThT fluorescence; also: potency is read from the fitted curve at half-maximal effect; nearly all actives have a fitted effect of over 55% in size
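Recombinant human tau K18 fragment […] carrying P301L, 15 uM unlabeled plus 0.24 uM Alexa 594-labeled, was fibrillized with 20 uM heparin in 100 mM sodium acetate pH 7 for 6 hr at 37 C; 30 uM ThT fluorescence read after 1 hr.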
Sfp PPTase inh: Sfp phosphopantetheinyl transferase inhibition | Q9F4F7 | Biochemical Sfp PPTase activity, qHTS | Potency, µM, inactives show largest response in the series, negative = inhibition, most hits filed as inhibitors | actives 3.5% (n = 310,000) | AID 1490;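 also: the enzyme is Sfp with the accession as filed and its product quenches rhodamine fluorescence; potency is read from the fitted curve at half-maximal effect; 0% = enzyme reaction without inhibitor and -100% = no enzyme wells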
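Sfp 15 nM + cpd, 15 min RT; start w/ rhodamine-CoA 5 uM, BHQ-2-YbbR 12.5 uM (final); 50 mM Hepes pH 7.6, 10 mM MgCl2, 0.01% NP-40, 0.01% BSA; read 525/598 nm at 0 and 30 min.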
Tau fluor counter: counter-screen for tau fibril formation inhibitors; tau K18 P301L (four-repeat tau fragment) Alexa594 fluorescence, heparin fibrillization; Potency, µM (top dose mostly 57.7 µM), without a hit: top-dose activity change, negative = decrease; actives 0.93% (n = 280,000); also: potency is read from the fitted curve at half-maximal effect; nearly all actives have a fitted effect of over 55% in size
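Human K18 P301L tau (15 uM unlabeled plus 0.24 uM Alexa 594-labeled, final) in 100 mM sodium acetate pH 7 was mixed with compound and 20 uM heparin and incubated 6 hr at 37 C.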
An asterisk follows results filed as active; u = inconclusive; x = no result shown; [ ] = another dose, or the depositor's remark. Unless noted, calls follow the shape of the dose curve; as a rule, active = well fitted curve in the direction sought with a large enough effect; inconclusive = small, poorly fitted or top-dose-only effect, or another doubt; inactive = no such curve, though single readings can be large; an effect the other way counts as inactive or inconclusive. Unless noted, % is scaled to controls: 0 for no effect and ±100 for the full control effect.

SMILES	Coupling enz	G9a block	Tau FP inhib	Tau ThT inhib	Sfp PPTase inh	Tau fluor counter
COC(=O)c1cc(CSc2nnc(NC3CCCCC3)s2)oc1C	1	u	4%	-16%	32µM*	-5%
Cc1ccc(CNC(=O)Nc2ccccc2)cc1	0	-33%[12.7 µM]	2%	-1%	6%	-4%
Cc1ccc(COc2ccccc2C(=S)N2CCCC2)cc1	0	13µM*	-2%	-16%	25µM*	-19%
CCOc1ccc(NC(=S)N(CCc2c(C)[nH]c3ccc(C)cc23)Cc2cccnc2)cc1	-1	u	10%	u	7%	u
CN(CC(=O)Nc1ccc(Cl)c(C(F)(F)F)c1)C(=O)c1ccc(OCC2CCCO2)cc1 (stereo unspecified)	x	-2%[0.501 µM]	x	x	x	x
CCOc1ccc2cc(C#N)c(SCC(=O)N3CCC(C)CC3)nc2c1	0	u	u	-12%	-9%	-18%
CC1CCN(C(=O)C2CCN(CCCc3ccccc3)CC2)CC1	1	14µM*	-3%	-13%	-14%	-2%
CNC(=O)C1(C(F)(F)F)C/C(=C\Cc2ccccc2)CCCO1 (stereo unspecified)	5	x	x	x	1%	x
O=c1c(-c2ccccc2)[n+]([O-])c2ccccc2n1O	-15	u	-4%	-6%	40µM*	-13%
CCOc1ccc2c(c1)sc(N)[n+]2Cc1cc(C)cc2cccnc12	5	u	0%	-13%	u	-2%
CCc1ccc(N2C(=O)N(CC(=O)C(C)(C)C)c3ccccc3S2(=O)=O)cc1	x	0%[59 µM]	-7%	7%	x	-21%
O=C(CSc1nc(O)cc(=O)[nH]1)N1c2ccccc2Sc2ccccc21	13	u	-7%	u	-1%	-23%
COC(=O)C1=C(C)N(Cc2ccccc2)C(=NCc2cccc(Cl)c2)N[C@H]1c1cccc(F)c1	-4	x	x	x	56µM*	x
CC(=O)Nc1ccc(S(=O)(=O)NCC2(N3CCOCC3)CCCCC2)cc1	x	-16%	x	x	x	x
OCCC1CN(Cc2ccccc2O)CCN1CCCc1ccccc1 (stereo unspecified)	-1	u	x	x	19%	x
COc1ccc(C(=O)/C=C2/C(=O)Nc3ccccc32)c(OC)c1	0	-41%[12.7 µM]	x	x	56µM*	x
CCOC(=O)COn1c(=O)c(-c2cc3ccccc3o2)[n+]([O-])c2ccccc21	-8	36%[0.501 µM]	1%	u	79µM*	-14%
Cc1ccc(OC(C)C(=O)N2CC(=O)Nc3ccccc32)cc1 (stereo unspecified)	3	3.5µM*	x	x	13%	x
CCOc1ccc(NC(=O)CN(C)S(=O)(=O)c2ccc3c(c2)c(=O)n(C)c(=O)n3C)cc1	x	5%[59 µM]	-9%	-5%	x	-9%
COc1ccc(C/C(C)=N/NC(=S)Nc2ccc(C)c(C)c2)cc1	2	28µM*	4%	u	-6%	-22%
Cc1noc(C)c1C(=O)NNc1ccc(C(C)C)cc1	2	u	-16%	u	-6%	-20%
Cc1c(C(=O)Nc2cccc(C(F)(F)F)c2)sc2nc3n(c(=O)c12)CCCC3	x	3.5µM*	-14%	u	x	-10%
CCOc1cccc(CNn2cnnc2)c1OCc1ccccc1Cl	-2	11%[59 µM]	-1%	-6%	19%	-5%
CC(=O)c1ccc(S(=O)(=O)Nc2ccc(C(=O)N(C)CC(=O)Nc3cccc(C)c3C)cc2)cc1	x	-25%[59 µM]	x	x	x	x
O=C(/C=C/c1ccccc1)Nc1cccnc1	-3	x	x	x	-5%	x
SMILES	Coupling enz	G9a block	Tau FP inhib	Tau ThT inhib	Sfp PPTase inh	Tau fluor counter
COc1cc(/C=C(/C#N)C(=O)Nc2ccc(C)cc2)ccc1Oc1nc(Cl)ncc1F	-4	0%[59 µM]	-11%	u	3%	-7%
COc1ccc2c(c1)O[C@@H](c1cccc(C(F)(F)F)c1)[C@H](OC(=O)NS(=O)(=O)c1ccc(C)cc1)C2=O	1	x	-3%	-13%	10%	-11%
COc1cc2ccccc2cc1C(=O)N(CCN(C)C)c1nc2c(OC)ccc(OC)c2s1	-2	45µM*	x	x	-25%	x
CC(C)c1ccc2oc(=O)cc(CN3CCN(c4ccc(F)cc4)CC3)c2c1	0	50µM*	-5%	u	-8%	-21%
COc1cc(N/N=C(\C)c2ccc(N)cc2)nc(-c2ccccc2)n1	-3	45µM*	3%	16µM*	15%	14µM*[quencher]
CCOC(=O)c1cc2c(=O)n3ccccc3nc2n(Cc2ccco2)c1=NC(=O)c1ccccc1OC	1	-29%	-17%	u	35µM*	-21%
Cc1ccc(-c2csc(/C(C#N)=C(\O)CCl)n2)cc1	7	35µM*	1%	u	4%	u
COc1cc(N(C)C)cc(CN(C)CCc2ccc([N+](=O)[O-])cc2)c1O	-54*	x	x	x	u	x
CC(C)Nc1nnc(SCC(=O)N2CCN(C(=O)c3ccco3)CC2)s1	x	11%[12.7 µM]	x	x	x	x
Cc1csc(Nc2cccc3ccccc23)n1	-6	45µM*	0%	u	1%	-20%
COc1ccc(N(Cc2cc(=O)[nH]c3ccccc23)C(=O)CCl)cc1	-1	x	x	x	3%	x
CCOC(=O)c1c(CSc2ccccc2)n(C)c2ccc(O)c(CN3CCOCC3)c12	-12	40µM*	5%	u	-37%	-25%
Oc1ccc(N=Nc2ccccc2)o1	-1	40µM*	x	x	u	x
Cc1ccc(S(=O)(=O)N(C)S(=O)(=O)c2ccc(C#N)cc2)cc1	-3	45µM*	x	x	2%	x
O=C(Nc1ccccc1)Nc1sccc1-c1nc2ccccc2s1	-10	-39%	u	u	u	u
Cc1[nH]nc(N)c1-c1ccccc1	0	x	-2%	10%	5%	-2%
Cc1cccc(C)c1N1C(=O)[C@@H]2C(c3ccccc3Cl)=NO[C@@H]2C1=O	0	50µM*	-8%	-13%	8%	-19%
Cc1cc2nc(/C(C#N)=C\c3ccc(-c4ccccc4C(=O)O)o3)[nH]c2cc1C	-5	u	x	x	-3%	x
c1cc2c(cnc3cscc32)s1	-3	14µM*	u	-20%	-15%	-8%
Nc1nc(CN2CCN(c3ccccn3)CC2)nc(Nc2ccc(Cl)cc2)n1	-1	50µM*	-17%	-18%	10%	-15%
CN(C)c1ccc(CN(CC2CCCO2)C(=O)COc2ccc(Cl)cc2)cc1 (stereo unspecified)	x	14µM*	5%	-11%	x	-17%
